We go through one sequence from paper PMC7862700, “An all-to-all approach to the identification of sequence-specific readers for epigenetic DNA modifications on cytosine”.

What all share (test): DAPPL (digital affinity profiling via proximity ligation, sequencing); 10 mM Tris-HCl pH 7.5, 50 mM NaCl, 1 mM DTT, 4% glycerol, room temperature, 30 min; GST-TFs on glutathione beads, 16-mer random dsDNA library, 0.1% formaldehyde crosslink after washing; high values mean tight binding
The target in one assay is T1, FLI1 (Homo sapiens, UniProt Q01543 1-452).
T1 sequence: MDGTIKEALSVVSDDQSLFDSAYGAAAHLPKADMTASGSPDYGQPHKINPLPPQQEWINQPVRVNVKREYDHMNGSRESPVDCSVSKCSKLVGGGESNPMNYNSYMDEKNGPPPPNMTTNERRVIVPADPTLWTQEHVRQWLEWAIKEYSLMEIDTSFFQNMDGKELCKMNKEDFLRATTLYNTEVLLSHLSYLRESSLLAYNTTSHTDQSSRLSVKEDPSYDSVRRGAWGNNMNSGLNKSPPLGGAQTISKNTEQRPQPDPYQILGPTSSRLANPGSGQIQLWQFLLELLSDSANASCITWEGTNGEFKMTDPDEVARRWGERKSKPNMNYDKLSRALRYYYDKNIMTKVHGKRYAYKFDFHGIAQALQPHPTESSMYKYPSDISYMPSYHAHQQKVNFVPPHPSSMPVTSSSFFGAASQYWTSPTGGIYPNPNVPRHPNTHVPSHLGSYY
The note with it: protein: recombinant; tags: N-terminal GST; dsDNA, one strand shown. In short, it runs like this: (§1)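 Pools were built from human transcription factors expressed in yeast as GST fusions, captured on glutathione beads and DNA-barcoded, along with a tag-only sample. Incubation with 200 nmole of a 16-mer random double-stranded DNA library lasted 30 min at room temperature in Tris/NaCl/DTT/glycerol buffer, and was followed by washing, 0.1% formaldehyde crosslinking, proximity ligation, PCR amplification and Illumina NextSeq500 sequencing. Binding signal is the quotient of each hexamer's read frequency for a factor and its frequency for the tag-only sample.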

The next assay addresses T2, ELK1 (Homo sapiens, UniProt P19419 1-428).
T2 sequence: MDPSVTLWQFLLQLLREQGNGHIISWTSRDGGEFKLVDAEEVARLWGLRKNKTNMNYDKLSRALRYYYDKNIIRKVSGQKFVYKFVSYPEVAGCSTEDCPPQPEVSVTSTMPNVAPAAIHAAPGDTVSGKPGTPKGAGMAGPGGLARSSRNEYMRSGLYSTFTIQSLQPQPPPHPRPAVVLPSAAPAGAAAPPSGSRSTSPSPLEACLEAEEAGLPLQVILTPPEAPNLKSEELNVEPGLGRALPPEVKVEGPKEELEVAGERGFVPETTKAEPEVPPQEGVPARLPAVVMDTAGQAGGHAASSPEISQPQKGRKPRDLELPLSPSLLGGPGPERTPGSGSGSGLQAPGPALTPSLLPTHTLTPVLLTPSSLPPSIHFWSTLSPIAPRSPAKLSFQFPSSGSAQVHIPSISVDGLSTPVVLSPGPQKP
The following applies: protein: recombinant; tags: N-terminal GST; dsDNA, one strand shown. In short, it runs like this:
as §1

In the next assay the target is T3, GABPA (Homo sapiens, UniProt Q06546 1-454).
T3 sequence: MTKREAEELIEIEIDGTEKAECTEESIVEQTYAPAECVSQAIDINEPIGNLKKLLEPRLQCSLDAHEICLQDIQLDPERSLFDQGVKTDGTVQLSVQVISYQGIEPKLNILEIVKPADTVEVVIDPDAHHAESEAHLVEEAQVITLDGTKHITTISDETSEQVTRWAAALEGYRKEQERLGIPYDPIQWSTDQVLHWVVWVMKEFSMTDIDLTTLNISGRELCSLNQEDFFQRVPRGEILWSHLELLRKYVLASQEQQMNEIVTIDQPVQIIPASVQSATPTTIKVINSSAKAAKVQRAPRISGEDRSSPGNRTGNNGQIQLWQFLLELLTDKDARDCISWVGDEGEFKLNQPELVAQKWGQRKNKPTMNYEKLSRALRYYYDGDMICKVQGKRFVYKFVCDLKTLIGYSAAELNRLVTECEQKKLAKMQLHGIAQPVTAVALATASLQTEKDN
The following applies: protein: recombinant; tags: N-terminal GST; dsDNA, one strand shown. In short, it runs like this: as §1

For the next assay, the target named is T4, ERG (Homo sapiens, UniProt P11308 1-479).
T4 sequence: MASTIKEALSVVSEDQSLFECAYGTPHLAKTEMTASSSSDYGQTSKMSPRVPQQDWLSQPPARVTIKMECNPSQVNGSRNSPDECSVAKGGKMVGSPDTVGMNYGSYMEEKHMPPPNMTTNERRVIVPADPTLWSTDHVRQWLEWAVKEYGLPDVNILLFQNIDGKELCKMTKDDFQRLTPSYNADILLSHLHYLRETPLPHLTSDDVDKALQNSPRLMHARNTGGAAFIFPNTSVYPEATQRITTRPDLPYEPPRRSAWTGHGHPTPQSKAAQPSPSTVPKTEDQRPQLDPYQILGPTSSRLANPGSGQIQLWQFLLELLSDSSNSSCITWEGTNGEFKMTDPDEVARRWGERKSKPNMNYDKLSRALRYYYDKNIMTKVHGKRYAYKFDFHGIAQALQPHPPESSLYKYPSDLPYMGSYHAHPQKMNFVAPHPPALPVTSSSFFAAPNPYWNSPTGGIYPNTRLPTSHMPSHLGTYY
The note with it: protein: recombinant; tags: N-terminal GST; dsDNA, one strand shown. In short, it runs like this:
as §1

A further assay addresses ELF1 (Homo sapiens, UniProt P32519 1-619). The note with it: protein: recombinant; tags: N-terminal GST; dsDNA, one strand shown. In short, it runs like this:
as §1

Another assay addresses T5, EHF (Homo sapiens, UniProt Q9NZC4 1-300).
T5 sequence: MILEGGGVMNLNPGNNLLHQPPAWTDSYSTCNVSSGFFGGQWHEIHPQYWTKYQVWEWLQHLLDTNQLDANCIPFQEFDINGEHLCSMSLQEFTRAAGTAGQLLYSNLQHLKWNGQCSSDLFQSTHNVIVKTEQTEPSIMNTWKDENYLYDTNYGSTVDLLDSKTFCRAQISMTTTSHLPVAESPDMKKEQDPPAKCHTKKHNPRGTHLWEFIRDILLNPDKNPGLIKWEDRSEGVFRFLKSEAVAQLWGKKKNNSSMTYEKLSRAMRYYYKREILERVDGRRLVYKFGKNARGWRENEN
The following applies: protein: recombinant; tags: N-terminal GST; dsDNA, one strand shown. In short, it runs like this:
as §1

The target in the next assay is SPI1 (Homo sapiens, UniProt P17947 1-270). The note with it: protein: recombinant; tags: N-terminal GST; dsDNA, one strand shown. In short, it runs like this: as §1
Another assay has as its target SPIB (Homo sapiens, UniProt Q01892 1-262). The following applies: protein: recombinant; tags: N-terminal GST; dsDNA, one strand shown. In short, it runs like this: as §1
In another assay the target is T6, ELK3 (Homo sapiens, UniProt P41970 1-407).
T6 sequence: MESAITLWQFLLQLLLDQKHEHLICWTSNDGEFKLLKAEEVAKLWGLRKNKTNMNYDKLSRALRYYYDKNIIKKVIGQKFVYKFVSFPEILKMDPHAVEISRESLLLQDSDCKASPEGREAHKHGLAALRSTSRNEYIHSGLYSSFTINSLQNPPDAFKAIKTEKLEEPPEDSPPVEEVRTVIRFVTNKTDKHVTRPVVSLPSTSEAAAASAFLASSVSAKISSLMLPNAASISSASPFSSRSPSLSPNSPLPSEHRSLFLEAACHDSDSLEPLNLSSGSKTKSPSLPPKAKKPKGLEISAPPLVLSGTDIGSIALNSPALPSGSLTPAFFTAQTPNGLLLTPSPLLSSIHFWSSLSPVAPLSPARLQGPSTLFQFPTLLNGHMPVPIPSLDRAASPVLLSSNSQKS
The following applies: protein: recombinant; tags: N-terminal GST; dsDNA, one strand shown. In short, it runs like this: as §1

Another assay addresses T7, FEV (Homo sapiens, UniProt Q99581 1-238).
T7 sequence: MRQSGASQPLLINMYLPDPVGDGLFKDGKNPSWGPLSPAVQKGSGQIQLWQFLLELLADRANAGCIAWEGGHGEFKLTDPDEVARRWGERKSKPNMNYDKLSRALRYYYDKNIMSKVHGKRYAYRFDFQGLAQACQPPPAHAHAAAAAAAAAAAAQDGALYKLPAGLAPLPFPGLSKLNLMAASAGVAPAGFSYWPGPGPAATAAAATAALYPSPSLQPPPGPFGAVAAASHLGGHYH
The following applies: protein: recombinant; tags: N-terminal GST; dsDNA, one strand shown. In short, it runs like this: as §1

The next assay has as its target ETV5 (Homo sapiens, UniProt P41161 1-510). The note with it: protein: recombinant; tags: N-terminal GST; dsDNA, one strand shown. In short, it runs like this:
as §1

For the next assay, the target named is HSF1 (Homo sapiens, UniProt Q00613 1-529). The following applies: protein: recombinant; tags: N-terminal GST; chain copies: 3; dsDNA, one strand shown. In short, it runs like this:
as §1

In the next assay the target is T8, SPIC (Homo sapiens, UniProt Q8N5J4 1-248).
T8 sequence: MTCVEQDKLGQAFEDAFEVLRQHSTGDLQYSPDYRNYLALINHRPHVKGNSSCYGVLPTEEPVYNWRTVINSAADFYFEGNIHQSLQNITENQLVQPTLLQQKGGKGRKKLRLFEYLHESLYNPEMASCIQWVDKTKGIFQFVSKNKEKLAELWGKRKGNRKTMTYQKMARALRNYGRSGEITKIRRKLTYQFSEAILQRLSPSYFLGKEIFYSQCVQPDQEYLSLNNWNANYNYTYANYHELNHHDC
The note with it: protein: recombinant; tags: N-terminal GST; dsDNA, one strand shown. In short, it runs like this: as §1

In a further assay the target is ELF4 (Homo sapiens, UniProt Q99607 1-663). The note with it: protein: recombinant; tags: N-terminal GST; dsDNA, one strand shown. In short, it runs like this:
as §1

For another assay, the target named is T9, ELK4 (Homo sapiens, UniProt P28324-2 1-405).
T9 sequence: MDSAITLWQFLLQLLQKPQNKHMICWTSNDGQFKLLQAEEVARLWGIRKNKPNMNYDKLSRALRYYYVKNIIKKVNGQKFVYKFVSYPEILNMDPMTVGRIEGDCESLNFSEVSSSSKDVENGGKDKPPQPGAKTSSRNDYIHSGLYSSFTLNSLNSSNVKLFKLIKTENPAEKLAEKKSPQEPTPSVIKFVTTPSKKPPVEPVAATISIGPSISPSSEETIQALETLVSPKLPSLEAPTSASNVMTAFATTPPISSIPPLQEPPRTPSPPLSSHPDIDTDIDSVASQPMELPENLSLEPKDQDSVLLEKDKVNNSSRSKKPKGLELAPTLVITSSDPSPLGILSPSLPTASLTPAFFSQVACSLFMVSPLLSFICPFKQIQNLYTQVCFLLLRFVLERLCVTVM
The note with it: protein: recombinant; tags: N-terminal GST; dsDNA, one strand shown. In short, it runs like this: as §1

The target in the next assay is T10, ETV2 (Homo sapiens, UniProt O00321 1-342).
T10 sequence: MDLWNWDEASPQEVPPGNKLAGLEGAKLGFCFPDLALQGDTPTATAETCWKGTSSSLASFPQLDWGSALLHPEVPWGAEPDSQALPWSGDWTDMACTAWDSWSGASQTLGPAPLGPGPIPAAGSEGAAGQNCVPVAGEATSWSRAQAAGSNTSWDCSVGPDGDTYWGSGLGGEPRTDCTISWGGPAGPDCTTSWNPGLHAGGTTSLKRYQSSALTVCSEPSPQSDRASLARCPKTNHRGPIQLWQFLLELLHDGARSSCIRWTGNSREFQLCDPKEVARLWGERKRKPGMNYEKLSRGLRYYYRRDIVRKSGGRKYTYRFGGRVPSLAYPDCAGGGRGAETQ
The following applies: protein: recombinant; tags: N-terminal GST; dsDNA, one strand shown. In short, it runs like this: as §1

The next assay has as its target T11, ELF3 (Homo sapiens, UniProt P78545 1-371).
T11 sequence: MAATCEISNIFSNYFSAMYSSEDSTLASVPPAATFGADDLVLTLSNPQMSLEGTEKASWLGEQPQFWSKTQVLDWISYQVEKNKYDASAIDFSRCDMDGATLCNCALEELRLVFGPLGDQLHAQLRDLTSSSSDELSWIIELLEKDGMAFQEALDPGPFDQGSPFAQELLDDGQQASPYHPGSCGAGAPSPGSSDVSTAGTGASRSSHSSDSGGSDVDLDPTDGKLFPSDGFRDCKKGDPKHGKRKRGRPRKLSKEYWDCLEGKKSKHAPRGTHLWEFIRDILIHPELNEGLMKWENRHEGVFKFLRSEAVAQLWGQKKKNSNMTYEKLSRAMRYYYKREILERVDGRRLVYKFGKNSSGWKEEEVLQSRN
The following applies: protein: recombinant; tags: N-terminal GST; dsDNA, one strand shown. In short, it runs like this: as §1

Another assay addresses CRX (Homo sapiens, UniProt O43186 1-299). The following applies: protein: recombinant; tags: N-terminal GST; dsDNA, one strand shown. In short, it runs like this: as §1
For the next assay, the target named is ETV1 (Homo sapiens, UniProt P50549 1-477). The note with it: protein: recombinant; tags: N-terminal GST; dsDNA, one strand shown. In short, it runs like this: as §1
Sequence of ETV1 (P50549 whole entry): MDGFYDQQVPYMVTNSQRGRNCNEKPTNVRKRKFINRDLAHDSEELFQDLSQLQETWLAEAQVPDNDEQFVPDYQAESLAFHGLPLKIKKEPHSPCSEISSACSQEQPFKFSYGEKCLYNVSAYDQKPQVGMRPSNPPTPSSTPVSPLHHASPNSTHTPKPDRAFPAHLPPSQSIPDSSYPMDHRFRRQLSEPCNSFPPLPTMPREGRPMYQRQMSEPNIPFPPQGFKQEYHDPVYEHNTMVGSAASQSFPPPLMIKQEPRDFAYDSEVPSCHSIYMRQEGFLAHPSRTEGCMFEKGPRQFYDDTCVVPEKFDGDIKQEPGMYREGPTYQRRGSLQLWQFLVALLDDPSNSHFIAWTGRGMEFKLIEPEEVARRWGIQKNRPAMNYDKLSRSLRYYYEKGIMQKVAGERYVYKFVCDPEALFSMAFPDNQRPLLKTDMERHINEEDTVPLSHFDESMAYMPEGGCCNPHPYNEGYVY

Sequence of HSF1 (Q00613 whole entry): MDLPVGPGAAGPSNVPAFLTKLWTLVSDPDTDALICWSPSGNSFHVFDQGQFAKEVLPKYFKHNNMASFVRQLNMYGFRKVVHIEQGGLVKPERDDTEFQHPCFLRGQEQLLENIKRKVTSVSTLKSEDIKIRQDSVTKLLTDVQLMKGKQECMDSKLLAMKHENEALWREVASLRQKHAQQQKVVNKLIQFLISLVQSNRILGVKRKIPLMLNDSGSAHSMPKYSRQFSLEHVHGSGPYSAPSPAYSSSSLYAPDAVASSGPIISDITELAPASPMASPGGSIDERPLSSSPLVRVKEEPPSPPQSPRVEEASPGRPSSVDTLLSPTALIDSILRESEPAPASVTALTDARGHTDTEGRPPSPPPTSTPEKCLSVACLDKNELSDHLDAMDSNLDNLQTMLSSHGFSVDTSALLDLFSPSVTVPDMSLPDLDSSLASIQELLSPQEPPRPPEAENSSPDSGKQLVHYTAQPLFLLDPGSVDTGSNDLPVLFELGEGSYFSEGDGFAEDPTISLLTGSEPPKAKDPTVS
Sequence of CRX (O43186 whole entry): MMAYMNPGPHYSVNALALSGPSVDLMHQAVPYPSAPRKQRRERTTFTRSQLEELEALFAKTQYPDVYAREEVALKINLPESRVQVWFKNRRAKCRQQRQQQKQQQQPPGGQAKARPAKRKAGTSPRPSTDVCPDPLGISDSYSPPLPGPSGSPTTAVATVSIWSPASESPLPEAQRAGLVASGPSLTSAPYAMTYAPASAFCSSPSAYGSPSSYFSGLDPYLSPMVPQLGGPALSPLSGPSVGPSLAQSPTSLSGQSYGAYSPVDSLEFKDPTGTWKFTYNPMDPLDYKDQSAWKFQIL
Sequence of ETV5 (P41161 whole entry): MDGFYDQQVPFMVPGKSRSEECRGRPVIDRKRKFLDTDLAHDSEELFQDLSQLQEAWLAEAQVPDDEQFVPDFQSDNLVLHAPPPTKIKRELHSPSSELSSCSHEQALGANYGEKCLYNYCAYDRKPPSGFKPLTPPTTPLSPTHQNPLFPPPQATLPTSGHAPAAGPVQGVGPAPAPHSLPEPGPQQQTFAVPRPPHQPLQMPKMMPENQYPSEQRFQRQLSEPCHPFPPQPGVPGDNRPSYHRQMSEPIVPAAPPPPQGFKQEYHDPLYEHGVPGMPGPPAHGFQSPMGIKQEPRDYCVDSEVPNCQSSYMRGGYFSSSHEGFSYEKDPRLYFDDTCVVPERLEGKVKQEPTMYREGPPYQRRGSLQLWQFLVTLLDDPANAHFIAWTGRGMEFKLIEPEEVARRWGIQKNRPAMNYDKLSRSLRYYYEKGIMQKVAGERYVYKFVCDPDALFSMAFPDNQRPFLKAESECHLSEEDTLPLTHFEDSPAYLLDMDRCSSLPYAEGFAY
Sequence of ELF1 (P32519 whole entry): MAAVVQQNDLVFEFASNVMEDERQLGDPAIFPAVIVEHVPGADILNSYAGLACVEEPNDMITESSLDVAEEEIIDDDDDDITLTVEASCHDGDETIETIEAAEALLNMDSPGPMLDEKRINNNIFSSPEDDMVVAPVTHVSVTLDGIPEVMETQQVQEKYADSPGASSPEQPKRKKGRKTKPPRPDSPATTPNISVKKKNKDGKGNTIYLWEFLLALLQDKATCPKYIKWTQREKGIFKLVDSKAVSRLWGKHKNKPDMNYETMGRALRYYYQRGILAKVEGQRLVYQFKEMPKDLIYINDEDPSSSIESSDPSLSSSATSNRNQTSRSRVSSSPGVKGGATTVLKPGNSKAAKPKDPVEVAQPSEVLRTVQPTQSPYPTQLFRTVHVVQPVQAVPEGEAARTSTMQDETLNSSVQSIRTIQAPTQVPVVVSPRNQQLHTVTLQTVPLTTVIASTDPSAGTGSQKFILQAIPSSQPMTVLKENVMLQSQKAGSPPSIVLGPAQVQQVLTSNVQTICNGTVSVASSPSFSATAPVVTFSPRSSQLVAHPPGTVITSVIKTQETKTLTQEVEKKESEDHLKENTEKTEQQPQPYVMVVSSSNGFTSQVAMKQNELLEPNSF
Sequence of ELF4 (Q99607 whole entry): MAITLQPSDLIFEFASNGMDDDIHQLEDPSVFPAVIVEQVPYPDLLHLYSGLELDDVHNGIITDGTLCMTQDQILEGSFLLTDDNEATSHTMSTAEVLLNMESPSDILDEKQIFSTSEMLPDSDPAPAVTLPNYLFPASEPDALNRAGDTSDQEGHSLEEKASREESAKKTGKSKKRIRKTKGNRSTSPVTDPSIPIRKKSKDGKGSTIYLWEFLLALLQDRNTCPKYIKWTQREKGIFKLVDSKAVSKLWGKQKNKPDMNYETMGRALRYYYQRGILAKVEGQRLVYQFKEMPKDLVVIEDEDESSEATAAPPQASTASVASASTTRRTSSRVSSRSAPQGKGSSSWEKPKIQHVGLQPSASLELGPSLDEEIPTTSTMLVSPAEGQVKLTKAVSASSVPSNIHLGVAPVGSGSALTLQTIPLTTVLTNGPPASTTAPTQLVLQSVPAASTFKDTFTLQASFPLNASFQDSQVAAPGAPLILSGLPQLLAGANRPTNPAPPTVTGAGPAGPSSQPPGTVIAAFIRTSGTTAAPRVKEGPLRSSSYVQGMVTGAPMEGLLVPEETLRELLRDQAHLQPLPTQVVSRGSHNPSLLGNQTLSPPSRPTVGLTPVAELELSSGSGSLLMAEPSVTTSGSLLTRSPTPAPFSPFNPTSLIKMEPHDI
Sequence of SPIB (Q01892 whole entry): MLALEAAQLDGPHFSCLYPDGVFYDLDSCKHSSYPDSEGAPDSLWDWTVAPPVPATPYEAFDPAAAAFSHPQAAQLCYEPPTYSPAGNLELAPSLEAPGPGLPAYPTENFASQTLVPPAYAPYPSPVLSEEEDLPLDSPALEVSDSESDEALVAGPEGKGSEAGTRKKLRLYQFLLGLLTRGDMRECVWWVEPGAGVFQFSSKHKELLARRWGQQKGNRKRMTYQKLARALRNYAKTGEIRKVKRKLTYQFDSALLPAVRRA

TAGTCC: the binding signal in the assay with FLI1 is 1.09 fold enrichment (6-mer frequency, TF over GST control); with ELK1, 1.05 fold enrichment (6-mer frequency, TF over GST control); with GABPA, 1.12 fold enrichment (6-mer frequency, TF over GST control); with ERG it was 1.08 fold enrichment (6-mer frequency, TF over GST control); in the assay with ELF1, 1.15 fold enrichment (6-mer frequency, TF over GST control); in the assay with EHF, 1.05 fold enrichment (6-mer frequency, TF over GST control). Also, the binding signal with SPI1 is 1.07 fold enrichment (6-mer frequency, TF over GST control); with SPIB, 1.06 fold enrichment (6-mer frequency, TF over GST control); with ELK3, 1.07 fold enrichment (6-mer frequency, TF over GST control); with FEV, 1.07 fold enrichment (6-mer frequency, TF over GST control); with ETV5, 1.14 fold enrichment (6-mer frequency, TF over GST control); with HSF1 it was 1.21 fold enrichment (6-mer frequency, TF over GST control). In addition, the binding signal with SPIC was 1.16 fold enrichment (6-mer frequency, TF over GST control); in the assay with ELF4, 1.07 fold enrichment (6-mer frequency, TF over GST control); with ELK4, 1.12 fold enrichment (6-mer frequency, TF over GST control); in the assay with ETV2, 1.21 fold enrichment (6-mer frequency, TF over GST control); in the assay with ELF3, 1.13 fold enrichment (6-mer frequency, TF over GST control); in the assay with CRX, 1.38 fold enrichment (6-mer frequency, TF over GST control). Further, the binding signal with ETV1 is 1.1 fold enrichment (6-mer frequency, TF over GST control).
